# From PubChem BioAssay AID2006 (Sanford-Burnham Center for Chemical Genomics, 2009)
# Out of some 290,000 compounds screened, about 1,000 (0.34%) were called active. No stated cut-off is given here; in the data, active means inhibition above about 50% (passing the limit was not always enough); inconclusive means no clear call, values can overlap the other calls. The entries come from a sample that favours actives as a whole.
# Target: SUMO-conjugating enzyme UBC9 (Homo sapiens) (UniProt P63279)
# Sequence (P63279 whole entry, looked up): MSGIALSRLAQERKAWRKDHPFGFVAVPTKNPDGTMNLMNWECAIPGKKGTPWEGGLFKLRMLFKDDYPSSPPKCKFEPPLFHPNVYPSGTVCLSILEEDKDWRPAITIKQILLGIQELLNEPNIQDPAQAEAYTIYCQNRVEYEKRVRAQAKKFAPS
# Experiment: blockers of SAE1/SAE2–UBC9 SUMO transfer – biochemical, HTRF, uHTS, primary screen (AID 2006)
# Details: HTRF SUMOylation assay, SAE1/SAE2 + UBC9, in vitro, at 35 µM, stronger effect = higher value
Structure (SMILES),inhibition,inhibition (average of repeat tests)
COc1ccc(-n2nc(C(=O)NCC(=O)N3CCC(C(N)=O)CC3)c3ccccc3c2=O)cc1OC,-4.6% (inactive),
CCOC(=O)/C(=N\Nc1ccccc1[N+](=O)[O-])c1csc(Nc2ccccc2)n1,10.4% (inactive),
COc1cc(N/C=C2\CC(=O)NC(C)=C2C#N)cc(OC)c1OC,51.7% (active),
CCC(C)(C)NC(=O)C(c1ccc(OC)cc1)N(C(=O)CCC(=O)Nc1cc(C)on1)c1ccc(OC)cc1OC (centres undefined),6% (inactive),
CC(C)CN(CC(C)C)C(=O)CN1c2cccc3cccc(c23)S1(=O)=O,14.7% (inactive),
COC(=O)COc1ccc2c(c1C)O/C(=C\c1ccco1)C2=O,16.9% (inactive),
CN(C(=O)COC(=O)c1nc(Cl)ccc1Cl)C1CCS(=O)(=O)C1 (centres undefined),-3.6% (inactive),
CCc1nnc(NC(=O)/C=C/c2ccc(C)o2)s1,7.9% (inactive),
Cc1ccc(/C=C/C(=O)Nc2ccc([N+](=O)[O-])c(NC(=O)/C=C/c3ccc(C)o3)c2)o1,74.6% (active),
COc1ccc(C2NC(=O)N(C)C(C)=C2[N+](=O)[O-])cc1 (centres undefined),-5.6% (inactive),
Cc1ccc(-c2nn(-c3ccccc3)cc2/C=C2\SC(=S)N(CCCCCC(=O)O)C2=O)o1,55.1% (active),59.6%
Cc1nc2c(c(=O)n1Cc1ccco1)c1nc3ccccc3nc1n2Cc1ccccc1,31.7% (inactive),
COc1cc2c(cc1OC)C(C(=O)Nc1cc(C)c(OC)c(C)c1)CC(=O)N2 (centres undefined),1.4% (inactive),
Cc1cccc(OCC(O)Cn2c(N3CCCCC3)nc3c2c(=O)[nH]c(=O)n3C)c1 (centres undefined),20.6% (inactive),
COc1ccc2c(C)c(CCC(=O)NC3CC3)c(=O)oc2c1C,15.9% (inactive),
Cc1c(C)c(C)c(S(=O)(=O)N2CCC3(CC2)OCCO3)c(C)c1C,0.4% (inactive),
COc1ccc(C(=O)Nc2ncc3c(n2)-c2ccccc2CC3)cc1,6% (inactive),
CCc1ccc(C(=O)NC(=S)Nc2ccccc2N2CCOCC2)cc1,-0.7% (inactive),
COc1ccc(CN2CCOC2=O)cc1OC,-0.8% (inactive),
C=CCN(CC=C)S(=O)(=O)c1ccc(C(=O)Nc2nc3c(s2)CCc2ccccc2-3)cc1,-14.9% (inactive),

Structure (SMILES),inhibition,inhibition (average of repeat tests)
CC(=O)N/C(=N/c1nc(C)cc(C)n1)Nc1ccc(F)cc1F,10.8% (inactive),
O=C(N/N=C/c1cccc(OCc2ccccc2)c1)c1ccc(Br)o1,4.8% (inactive),
Cc1ccc(NC(=O)CN2CCc3ccccc3C2)cc1C,-5.2% (inactive),
O=c1c(/C=N/O)coc2ccc(Cl)cc12,8.4% (inactive),
CCOc1ncccc1C(=O)NCCc1ccc(OC)cc1,-5.7% (inactive),
Cc1cc(OC(C)C(=O)NC2CC(C)(C)NC(C)(C)C2)c2c(C)cc(=O)oc2c1 (centres undefined),33.5% (inactive),
O=C(CNC(=O)c1ccc(F)cc1)c1ccccc1,-1.3% (inactive),
Cc1cccc(C)c1N1C(=O)CN(Cc2ccccc2)C1=S,3.1% (inactive),
CCc1nn(CCCC(=O)NCc2ccc(C)cc2)c(=O)c2cc3occc3n12,-4.3% (inactive),
O=C(CN1CCN(c2ccc(O)cc2)CC1)Nc1cc(S(=O)(=O)N2CCOCC2)ccc1Cl,25.4% (inactive),
CC(=O)Oc1ccc2c(C)c(CC(C)O)c(=O)oc2c1 (centres undefined),52.6% (active),46.3%
O=C(CN1CCN(C(=S)NC2CCCC2)CC1)Nc1ccc(Oc2ccccc2)cc1,-21.3% (inactive),
O=C(NCCN1CCCC(O)C1)c1cc(COc2c(F)cccc2F)on1 (centres undefined),1.7% (inactive),
FC(F)(F)Oc1ccc(-c2cn3cccnc3n2)cc1,24.2% (inactive),
O=C(Cc1c(Cl)cccc1Cl)NC1CC1,11% (inactive),
O=[N+]([O-])C(=c1ccc2c(c1)N1C3=C(CCCC3)CC3CCCCC31N=2)[N+](=O)[O-] (centres undefined),57.5% (active),
CCOC(=O)c1ccc[n+](CC(=O)Nc2ccccc2OC(F)F)c1,-3.9% (inactive),
Nc1c(NCCc2ccccc2)c2ccccc2oc1=O,6.6% (inactive),
Cc1cc(C)c(S(=O)(=O)c2ccc(F)cc2C)c(=O)[nH]1,14.5% (inactive),
O=C1CN(C(=O)c2cc(F)cc(F)c2)c2ccccc2N1,6.7% (inactive),

Structure (SMILES),inhibition,inhibition (average of repeat tests)
CCN1CC=C2C(C#N)=C(N)C(C#N)(C#N)[C@H](c3ccoc3)[C@H]2C1,67.7% (active),
CCOC(=O)c1c(C)[nH]c(C(=O)NCc2ccccc2OC)c1C,21.6% (inactive),
CCOc1ccc(NC(=O)CN2CCN(CC(=O)Nc3ccc(OC)cc3)CC2)cc1,-4.3% (inactive),
N#CC1(NC(=O)COC(=O)CCN=C2NS(=O)(=O)c3ccccc32)CCCCC1,2.6% (inactive),
COCCN(CCOC)S(=O)(=O)c1ccc(C(=O)Nc2nc3c(s2)CCc2ccccc2-3)cc1,67% (active),53%
COc1ccccc1NC(=O)CSc1nc2sc3c(c2c(=O)n1-c1ccccc1)CCN(C)C3,-8.5% (inactive),
CC(C)(C)OC(=O)c1c(N)n(CCCN2CCCC2=O)c2nc3ccccc3nc12,62.9% (active),40.3%
O=c1onc(-c2c(F)cccc2F)n1-c1ccccc1Cl,-6.5% (inactive),
Cc1ccc(S(=O)(=O)c2c(N)n(C)c3nc4ccccc4nc23)cc1,18.6% (inactive),
Cc1ccc2nc(-c3ccncc3)cc(C(=O)Nc3ccc(OC(F)F)cc3)c2c1,61.9% (active),
COc1cc(C(=O)Nn2c(CC(C)C)nc3ccccc3c2=O)cc(OC)c1OC,7.6% (inactive),
CCOc1ccc(N(CC(=O)NCCc2ccc(F)cc2)S(=O)(=O)c2ccccc2)cc1,-1.5% (inactive),
COc1cccc(S(=O)(=O)NCc2ccc(C(=O)NCc3ccccn3)cc2)c1,0.6% (inactive),
CCCCN(C)CCCNC(=O)c1cc(-c2cccs2)nc2ccccc12,20.3% (inactive),
COc1ccc(OC)c(NC(=O)Cc2cccs2)c1,8% (inactive),
Oc1ccccc1C1=NN(c2ccccc2)C(c2ccccc2)C1 (centres undefined),11% (inactive),
COc1ccc(N(C)C(=O)C2CCN(S(=O)(=O)c3cccc4nsnc34)CC2)cc1,11.4% (inactive),
O=C(Nc1ccccc1Cl)/C(Cl)=C(\Cl)S(=O)c1ccccc1 (centres undefined),57% (active),
CCOC(=O)N1CC=C2C(C#N)=C(N)C(C#N)(C#N)[C@H](c3cccs3)[C@H]2C1,-13.8% (inactive),
Cc1ccc(N2NC(=O)/C(=C/C=C/c3ccco3)C2=O)cc1C,-18.1% (inactive),
